This is a sample that favours compounds with a hit; in the whole collection about 4.1% have one here.
FBA Mtb inh – inhibits M. tuberculosis FBA enzyme. P9WQA3. purified M. tuberculosis FBA, fluorescence read-out. inhibition, % at 1 µM. 2.3% of 360,000 active; in the data active = inhibition above about 27%;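 also: 0% = vehicle and 100% = reference inhibitor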
Target sequence (P9WQA3 whole entry, looked up): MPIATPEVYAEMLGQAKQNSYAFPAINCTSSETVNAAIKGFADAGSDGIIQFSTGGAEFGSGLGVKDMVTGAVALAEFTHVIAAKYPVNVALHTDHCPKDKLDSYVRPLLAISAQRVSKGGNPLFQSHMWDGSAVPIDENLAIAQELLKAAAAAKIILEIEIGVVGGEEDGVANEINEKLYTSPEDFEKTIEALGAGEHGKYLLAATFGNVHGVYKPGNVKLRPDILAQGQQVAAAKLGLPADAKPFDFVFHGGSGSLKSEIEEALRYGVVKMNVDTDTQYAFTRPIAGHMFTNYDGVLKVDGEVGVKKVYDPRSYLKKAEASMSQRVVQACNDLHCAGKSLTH
Rv3671c inh – Rv3671c (M. tuberculosis) protease inhibition; P9WHR9; inhibition, % at 5.96 µM; 0.048% of 320,000 active; in the data active = inhibition above about 38%;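 also: extracellular domain of Rv3671c used as enzyme; 0% = enzyme with DMSO and 100% = no enzyme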
Mtb UGM inh – Mtb UDP-galactopyranose mutase inhibition; P9WIQ1; purified UGM, fluorescence polarization probe displacement; inhibition, % at 10 µM; 0.06% of 320,000 active; in the data active = inhibition above about 10%, passing the limit was not always enough
BH1578 lux ind – induces V. cholerae light production without autoinducers; 0.16% of 350,000 active; V. cholerae BH1578 lux reporter, luminescence, 6 h; AID 588436; activation, % at 18.7 µM; in the data active = activation mostly above about 9.7%, no sharp cut-off
RecA splice inh – inhibitors of M. tuberculosis RecA intein splicing. cell-free RecA intein splicing, fluorescence. inhibition, % (no concentration beside the values). 0.75% of 290,000 active. AID 2221; in the data active = inhibition above about 30%;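 also: 0% = vehicle wells and 100% = reference inhibitor control wells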
GDH-TPI inh – counter-screen for M. tuberculosis FBA inhibitors: GDH-TPI coupled enzymes; GDH-TPI coupled enzyme counterscreen, NADH absorbance; inhibition, % at 4.8 µM; 1.2% of 360,000 active; in the data active = inhibition above about 30%;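 also: 0% = DMSO wells and 100% = wells lacking the enzyme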
* marks the source's active call; other numbers are inactive results; i = inactive; / = no result given; + = active, no number.

SMILES	FBA Mtb inh	Rv3671c inh	Mtb UGM inh	BH1578 lux ind	RecA splice inh	GDH-TPI inh
O=C(N/N=C/c1cccc(Oc2ccccc2)c1)c1ccc(O)cc1O	1	/	2	i	1	34*
OC(CCN1CCC2(CC1)OCCO2)C(F)(F)F (centres undefined)	2	-7	4	i	0	2
O=C(N/N=C/c1ccncc1)c1cc([N+](=O)[O-])cc([N+](=O)[O-])c1	-3	4	0	-1	-4	10
CCOc1cc(C(=O)N2CCC(CC3CC(c4cccc(Br)c4)=NO3)(C(=O)NCC3CCCCC3)CC2)cc(OCC)c1OCC (centres undefined)	5	-12	-3	0	0	17
Oc1ccc(/C=N/Nc2ncnc3nc[nH]c23)cc1	-1	9	-1	-4	-5	74*
Nc1nc(NCCN2CCOCC2)nc(NCc2ccccc2)c1[N+](=O)[O-]	-3	-5	-5	i	-1	48*
COc1ccc(C)cc1N1CC(C(=O)Nc2cccc(C(=O)NC3CC3)c2)CC1=O (centres undefined)	-2	/	/	0	/	-3
COC(=O)c1ccc(C(=O)OC)c(NC(=O)Oc2ccccc2)c1	155*	-6	4	-1	-90	5
CCC(=O)N1N=C(c2cccs2)CC1c1ccc(OC)cc1 (centres undefined)	7	/	0	i	3	6
Cc1ccc(S(=O)(=O)CC(=O)Nc2cc(C)on2)cc1	-2	-16	1	0	2	-7
O=C(N/N=C/C=C\c1cccc([N+](=O)[O-])c1)c1ccccn1	-6	-10	1	i	2	34*
CC1=NN(c2ccc([N+](=O)[O-])cc2)C(=O)C1	-4	/	/	-6	/	27
Cc1cc(=O)oc2cc(OCC(=O)N3CCN(C(C)c4ccccc4)CC3)c(Cl)cc12 (centres undefined)	+	3	0	i	/	3
CC(C)(C)C(=O)c1sc(Nc2ccccc2)nc1N	-3	9	-2	i	5	40*
O=C(Nc1ncc2c(n1)-c1ccccc1OC2)c1ccc(F)cc1	+	4	2	i	-2	14
CCCNC(=O)C1(C)CCN(C(=O)c2ccccc2OC)C1 (centres undefined)	-1	/	/	i	/	1
COc1cc(/C=N/NC(=O)c2cc(-c3cccc(OC(C)C)c3)nc3ccccc23)ccc1O	3	-16	-1	-1	2	61*
COCCCNC(=O)Cc1c(C)c2cc3c(cc2oc1=O)OC(C)(C)CC3	192*	2	2	1	-5	11
COC(=O)C1(C)NC(c2cccc(C)c2)C2C(=O)N(c3ccc(F)cc3)C(=O)C21 (centres undefined)	5	1	0	i	-1	7
COc1cc(OC)c(NC(=O)c2ccco2)cc1Cl	1	1	-2	-1	6	14
Cc1ccc(CN2CCSc3ccc(C(=O)NCCCN4CCOCC4)cc32)cc1	162*	2	-3	i	-14	9
O=C(Cc1csc(Nc2nc(=S)[nH]c3ccccc23)n1)N1CCN(c2cccc(C(F)(F)F)c2)CC1	-1	-10	-1	0	-4	-1
COc1ccc(Cl)cc1NS(=O)(=O)N1CCOCC1	-1	-7	-1	-1	-4	-10
CCOC(=O)C(=CNc1cc(C)ccc1C)C(=O)OCC	-2	-1	0	-6	7	34*
CCN(CC)CCCNC(=O)c1cn(CC)c2cc(N3CCN(C(=O)c4ccco4)CC3)c(F)cc2c1=O	54*	-3	2	i	-1	20
SMILES	FBA Mtb inh	Rv3671c inh	Mtb UGM inh	BH1578 lux ind	RecA splice inh	GDH-TPI inh
O=C(CSc1n[nH]c(-c2ccc(S(=O)(=O)NC3CCCCC3)cc2)n1)N1CCCC1	125*	-3	1	-4	2	2
Cc1c(C(=O)O)sc2nc(-c3cccs3)cc(C(F)(F)F)c12	32*	5	1	0	3	21
CCOc1ccc(-c2nc(C#N)c(N3CCOCC3)o2)cc1	175*	-5	-1	0	1	13
CC(/C=N/NC(=O)c1n[nH]c2c1CCC2)=C\c1ccccc1	-1	-6	0	0	0	31*
C/C(=N\Nc1nc2ccccc2[nH]1)c1ccc(N2CCOCC2)cc1	-5	2	0	-1	-2	15
Cc1nc2c(OCCC3CCCCC3)cccn2c1N(C)C(=O)CCC1CCCC1	2	/	/	0	/	6
CC(C)C(=O)Nc1ccccc1-c1nc2ccccc2[nH]c1=O	0	8	-2	i	1	-1
O=C(COC(=O)CC1SC(N2CCCC2)=NC1=O)Nc1ccc(Br)cc1 (centres undefined)	1	/	/	-1	/	8
N=c1oc2ccccc2cc1C(=O)Nc1cccc(F)c1	-1	0	1	-1	1	-10
COc1cc(C(=O)Nc2cccc(-c3cn4cccnc4n3)c2)cc(OC)c1OC	+	-14	-2	0	4	8
C=CCOc1ccc(C(=O)Nc2ncn[nH]2)cc1	1	-1	4	-1	-4	-1
COc1ccc(Nc2oc(-c3ccc(OC)cc3)nc2C#N)cc1	0	7	-1	-1	-3	-2
Cc1ccc(S(=O)(=O)NCCC(=O)NNC(=O)c2ccccc2O)cc1C	13	7	1	-1	6	-3
CCN(CC)C(=O)CSc1nnc(COc2ccc(OC)cc2)n1N	-1	-5	1	i	-4	1
CC(OC(=O)CCN=C1NS(=O)(=O)c2ccccc21)C(=O)Nc1ccccc1F (centres undefined)	-1	1	0	i	-3	-4
COC(=O)C(CCCCNC(=O)c1ccc([N+](=O)[O-])cc1)NC(=O)c1ccc([N+](=O)[O-])cc1 (centres undefined)	1	5	0	0	3	6
CCCOc1cccc(-c2nc3ccccc3c(=O)o2)c1	-2	9	4	0	43*	-5
CCC(=O)N1CCCC1(C)C(=O)Nc1ccc2scnc2c1 (centres undefined)	4	/	/	-5	/	6
Cc1ccccc1NC(=O)/C(=C\c1cccs1)NC(=O)c1ccccc1	0	2	1	0	/	26
